PNC assembly inh – High Content Assay for Compounds that inhibit the Assembly of the Perinucleolar Compartment | PC3M PTB-GFP, PNC prevalence imaging, 16 h; active compounds read low | AID 2417, 2010 | hit rate 3.1% among 140,000 | activity change (PNC), negative = inhibition, % at 10 µM;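 active = readout at or below -70, meaning at least 70% loss of cells showing the perinucleolar compartment, a nuclear body marking cancer cells; inconclusive = readout between -30 and a set limit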
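PC3M cells stably expressing PTB-GFP, 750–1000 cells/well, treated 16 h at 37 °C with compound (23 nl of library stock), in duplicate. After paraformaldehyde fixation and Hoechst stain, imaged at 20x; PNC prevalence scored by image analysis.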
Tau fibril FP – qHTS for Inhibitors of Tau Fibril Formation, Fluorescence Polarization | Potency, µM (top dose mostly 57.7 µM), usual class: inhibitors | Microtubule-associated protein tau (Homo sapiens), P10636 | AID 1468, 2008 | hit rate 0.39% among 280,000 | K18 P301L tau heparin fibrillization, Alexa594 FP, 6 h; also: nearly all actives have a fitted effect of over 55% in size
Target sequence (P10636 561-689 P618L limits assumed): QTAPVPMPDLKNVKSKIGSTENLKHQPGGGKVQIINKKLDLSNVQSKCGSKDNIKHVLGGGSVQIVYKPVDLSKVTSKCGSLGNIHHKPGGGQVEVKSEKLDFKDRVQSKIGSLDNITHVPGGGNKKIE
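Steps: dispense K18 P301L tau (15 uM plus 0.24 uM Alexa 594 tracer, final) in pH 7 sodium acetate; add compound; add heparin (20 uM final); incubate 6 hr, 37 C; add ThT (30 uM final); after 1 hr ambient, read FP.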
Tau ThT inhib – qHTS for Inhibitors of Tau Fibril Formation, Thioflavin T Binding | hit rate 2.1% among 270,000 | Potency, µM (doses to about 57.4 µM), actives largely listed as inhibitors | recombinant tau K18 P301L, heparin-induced fibrillization, ThT fluorescence | Microtubule-associated protein tau (Homo sapiens), P10636; also: nearly all actives have a fitted effect of over 55% in size
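Heparin-induced fibrillization of the P301L-mutant K18 repeat-domain fragment of human tau was followed by ThT binding in quantitative high-throughput format.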
TRb SRC2 PPI – qHTS for Inhibitors of the Interaction of Thyroid Hormone Receptor and Steroid Receptor Coregulator 2; hit rate 0.065% among 280,000; Potency, µM (series often up to 106 µM), hits mostly inhibitors; TRbeta-SRC2 peptide binding, fluorescence polarization; receptor liganded with 1 µM T3; AID 1469, 2008; also: nearly all actives have a fitted effect of over 50% in size
Target sequence (P10828 whole entry, looked up): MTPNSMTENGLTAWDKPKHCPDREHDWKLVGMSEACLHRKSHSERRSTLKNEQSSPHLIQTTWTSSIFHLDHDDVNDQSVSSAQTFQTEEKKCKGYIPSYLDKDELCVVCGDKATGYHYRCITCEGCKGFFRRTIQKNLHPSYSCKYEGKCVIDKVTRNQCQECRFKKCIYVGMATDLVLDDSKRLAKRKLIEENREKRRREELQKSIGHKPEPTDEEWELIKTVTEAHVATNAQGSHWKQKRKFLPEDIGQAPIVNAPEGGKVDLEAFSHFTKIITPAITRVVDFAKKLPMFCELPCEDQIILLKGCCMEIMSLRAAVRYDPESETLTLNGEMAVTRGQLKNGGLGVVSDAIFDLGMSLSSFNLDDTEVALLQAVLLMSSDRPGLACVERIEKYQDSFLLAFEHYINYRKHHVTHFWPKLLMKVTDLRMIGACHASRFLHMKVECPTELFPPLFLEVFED
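Human TRb ligand-binding domain (0.6 uM) is mixed with 20 nM Texas Red SRC2 peptide and 1 uM T3; after compound addition and 5 hr at ambient temperature, polarization is measured and normalized to unbound and bound controls.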
Tau fluor counter – Counterscreen qHTS for Inhibitors of Tau Fibril Formation, Fluorescence Polarization; Potency, µM (top dose mostly 57.7 µM); hit rate 0.93% among 280,000; AID 1463, 2008; tau K18 P301L (four-repeat tau fragment) Alexa594 fluorescence, heparin fibrillization; also: nearly all actives have a fitted effect of over 55% in size
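Human K18 P301L tau (15 uM unlabeled plus 0.24 uM Alexa 594-labeled, final) in 100 mM sodium acetate pH 7 was mixed with compound and 20 uM heparin and incubated 6 hr at 37 C.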
TexasRed fluor – Total Fluorescence Counterscreen for Inhibitors of the Interaction of Thyroid Hormone Receptor and Steroid Receptor Coregulator 2 | hit rate 0.29% among 280,000 | Potency, µM (titrated, usually from 106 µM) | AID 1479, 2009 | TRb/SRC2 Texas Red total fluorescence interference; active = well fitted curve in either direction with a large enough effect; inconclusive = small, poorly fitted or top-dose-only effect
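Human TRb ligand-binding domain at 0.6 uM with 20 nM Texas Red SRC2 peptide in Tris buffer containing 1 uM T3 and 5% DMSO, incubated with compound 5 h at ambient temperature. Total fluorescence (555/632 nm) calculated as parallel + 2 × perpendicular.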
A number is an active result; n = inactive; u = inconclusive; x = no result given; [ ] = another dose, or the depositor's remark. A selection: hits, their analogues and other compounds. The true share with any hit is near 4.6%. Unless noted, calls follow the shape of the dose curve; as a rule, active = well fitted curve in the direction sought with a large enough effect; inconclusive = small, poorly fitted or top-dose-only effect, or another doubt; inactive = no such curve, though single readings can be large; an effect the other way counts as inactive or inconclusive.

SMILES	PNC assembly inh	Tau fibril FP	Tau ThT inhib	TRb SRC2 PPI	Tau fluor counter	TexasRed fluor
O=S(=O)(c1ccc(NC(=S)N/N=C/c2ccc(Oc3ccccc3)cc2)cc1)N1CCOCC1	x	n	n	n	n	n
CCN(CC)c1ccc(C2C(C(=O)OC(C)C)C(=O)CC(C)(O)C2C(=O)OC(C)C)cc1 (stereo not given)	-113	n	n	n	n	n
O=C(CSCc1ccccc1)N1CCN(C(=O)c2ccco2)CC1	-100.0	n	n	n	n	n
CCCCN(C)CCNS(=O)(=O)c1ccc2c(c1)n(C)c(=O)c(=O)n2C	n	n	n	n	n	n
CCN(CCO)c1nc(SC)nc2c1sc1nc(-c3ccco3)c3c(c12)CCC3	u	u	25µM	n	u	n
C=C1c2cccc(O)c2C(O)=C2C(=O)[C@]3(O)C(O)=C(C(N)=O)C(=O)C(N(C)C)C3C(O)C12 (stereo not given in full)	x	n	u	n	n	40µM[quencher]
CN1CCc2cc(Cl)c(O)cc2C(c2ccccc2)C1 (stereo not given)	x	n	n	n	n	n
O=C(Nc1ccc(N2CCOCC2)cc1)Nc1ccc(Cl)c(Cl)c1	n	u	13µM	n	8.9µM[quencher]	n
COc1ccc(N(C)C2=NS(=O)(=O)c3ccccc32)cc1	-101.2	n	n	n	n	n
Cc1n[nH]c(=O)n1-c1cccc(C(F)(F)F)c1	n	n	n	n	n	n
COc1cccc(-c2nc(SCC(=O)NCC3CCCO3)c(-c3ccc(F)cc3)[nH]2)c1 (stereo not given)	x	n	n	n	u	n
COc1ccc(CN2CC(C(=O)NCCN3CCOCC3)CC2=O)cc1 (stereo not given)	-90	n	n	n	n	n
CCn1c(C)cc(=S)c2ccccc21	n	u	20µM	n	n	n
Cc1ccnc(SCc2cc(=O)c(OC(=O)c3ccc(S(=O)(=O)N(C)C)cc3)co2)n1	-109	n	u	n	n	n
CCN1CCN(Cc2ccc(NC(=O)c3cc(NC(=O)c4cc(-c5ccc(OC)cc5)n[nH]4)cc(OC)c3)cc2C(F)(F)F)CC1	x	28µM	u	n	u	n
CN1CCc2nc3sc(C(=O)NCc4ccccc4)c(N)c3cc2C1	x	n	14µM	n	u	n
CCn1c(O)c(C=Nc2ccccc2)oc1=S	-94	n	n	n	n	n
CC1(C(=O)OCC(=O)N2c3ccccc3Sc3ccccc32)CC1(Cl)Cl (stereo not given)	n	n	n	n	n	n
Cn1nccc1C(=O)N1CCCC(C(=O)c2cccc3ccccc23)C1 (stereo not given)	x	n	n	n	n	n
O=c1[nH]c(-c2cccnc2)nc2sc(-c3ccccc3)cc12	x	n	n	n	n	n
C[C@@](N)(Cc1ccc(O)c(O)c1)C(=O)O	x	u	4.5µM	n	u	u
CCOc1cc(C(=S)N2CCCCC2)ccc1OCC(=O)NCc1ccccc1	n	n	n	n	n	n
CCOc1ccccc1NC(=O)COC(=O)c1cccc(-c2ccc(OC(C)=O)cc2)c1	u	n	u	n	n	n
O=C(Nc1ccc(N2CCOCC2)cc1)C1CC(=O)N(c2ccccc2)C1 (stereo not given)	x	n[2.34 µM]	4.5µM	n	n	n
CC(=O)n1cc([C@@H]2C=C(C(=O)Nc3ccccc3)O[C@H](OCCCCO)C2)c2ccccc21	x	n	u	n	n	n
SMILES	PNC assembly inh	Tau fibril FP	Tau ThT inhib	TRb SRC2 PPI	Tau fluor counter	TexasRed fluor
Cc1cc(C(=O)COC(=O)c2ccncc2)c(C)n1CCc1ccc(F)cc1	x	n	n	n	n	n
COc1ccc2[nH]c(C)c(CCNC(=S)Nc3cccc(C)c3)c2c1	n	n	u	n	16µM[quencher]	n
O=C(/C=C/c1ccc(Cl)cc1)c1cccnc1	n	n	u	n	n	n
CCS(=O)(=O)N1CCN(c2ccc(Cl)cc2[N+](=O)[O-])CC1	-83	n	n	n	n	n
O=C(C1CCCO1)N1N=C(c2ccc(Br)cc2)CC1c1ccco1 (stereo not given)	-89	n	n	n	n	n
Cc1ccc(NC(=O)CCNC(=O)c2ccc(Cl)cc2)cc1F	n	n	n	n	n	n
Fc1ccc(CNCc2ccccc2C(F)(F)F)cc1	-114	n	n	n	n	n
N#CCSc1nc(Nc2ccc3c(c2)OCO3)c2ccccc2n1	n	n	n	n	u	n
Cc1ccc(CNC(=O)c2ccc3c(=O)[nH]c4c(C(=O)NCC5CCCO5)sc(=S)n4c3c2)cc1 (stereo not given)	x	n	8.9µM	n	u	n
CN1CCc2nc3sc(C(=O)Nc4ccccc4OC(F)(F)F)c(N)c3cc2C1	x	n	n	n	n	n
CC12CCC(C/C1=N\OC(=O)c1c(F)cccc1F)C2(C)C (stereo not given)	x	n	n	n	n	n
COc1ccc(OC)c(Nc2ccc(Nc3cc(OC)ccc3OC)nn2)c1	n	u	u	n	13µM[quencher]	n
Cc1[nH]nc2c1C(C1CC=CCC1)C(C#N)=C(N)O2 (stereo not given)	n	n	n	n	n	n
O=C(Cc1n[nH]c(=O)c2ccccc12)Nc1cccc(S(=O)(=O)N2CCCC2)c1	x	n	n	n	n	n
CCn1c(Cc2ccc(OC)cc2)nnc1SCC(=O)NC1CCCCC1	n	n	n	n	n	n
Cc1nc(C)n(CC(=O)N2CCCC(C(=O)c3ccc(Cl)cc3C)C2)n1 (stereo not given)	x	n	n	n	n	n
Cc1ccc(C(=O)Nc2ccc(Br)c(C(F)(F)F)c2)cc1	n	u	u	n	u	n
Cc1cc2cc(CNC(=O)Nc3cccc(Cl)c3)ccc2n1C	n	u	u	45µM	u	45µM[fluorescent]
CC(C)(C)C(=O)Nc1ccccc1C(=O)Nc1ccncc1	-100	n	n	n	n	n
COCCN1CC(O)=C(c2nc3ccccc3c(=O)[nH]2)C1=N	-100	n	n	n	n	n
COCCNC(=O)COC(=O)c1nsc(Cl)c1Cl	-108.8	n	n	n	n	n
NC(=O)c1ccccc1NS(=O)(=O)Cc1ccc(Cl)cc1	n	n	n	n	n	n

Screens: PubChem, National Center for Advancing Translational Sciences (NCATS)
